{
  "source": "PubChem BioAssay AID651906",
  "about": "(Vanderbilt Specialized Chemistry Center, 2012)",
  "target": "Protein deacetylase HDAC6 (Homo sapiens) (UniProt Q9UBN7)",
  "sequence (Q9UBN7 whole entry, looked up)": "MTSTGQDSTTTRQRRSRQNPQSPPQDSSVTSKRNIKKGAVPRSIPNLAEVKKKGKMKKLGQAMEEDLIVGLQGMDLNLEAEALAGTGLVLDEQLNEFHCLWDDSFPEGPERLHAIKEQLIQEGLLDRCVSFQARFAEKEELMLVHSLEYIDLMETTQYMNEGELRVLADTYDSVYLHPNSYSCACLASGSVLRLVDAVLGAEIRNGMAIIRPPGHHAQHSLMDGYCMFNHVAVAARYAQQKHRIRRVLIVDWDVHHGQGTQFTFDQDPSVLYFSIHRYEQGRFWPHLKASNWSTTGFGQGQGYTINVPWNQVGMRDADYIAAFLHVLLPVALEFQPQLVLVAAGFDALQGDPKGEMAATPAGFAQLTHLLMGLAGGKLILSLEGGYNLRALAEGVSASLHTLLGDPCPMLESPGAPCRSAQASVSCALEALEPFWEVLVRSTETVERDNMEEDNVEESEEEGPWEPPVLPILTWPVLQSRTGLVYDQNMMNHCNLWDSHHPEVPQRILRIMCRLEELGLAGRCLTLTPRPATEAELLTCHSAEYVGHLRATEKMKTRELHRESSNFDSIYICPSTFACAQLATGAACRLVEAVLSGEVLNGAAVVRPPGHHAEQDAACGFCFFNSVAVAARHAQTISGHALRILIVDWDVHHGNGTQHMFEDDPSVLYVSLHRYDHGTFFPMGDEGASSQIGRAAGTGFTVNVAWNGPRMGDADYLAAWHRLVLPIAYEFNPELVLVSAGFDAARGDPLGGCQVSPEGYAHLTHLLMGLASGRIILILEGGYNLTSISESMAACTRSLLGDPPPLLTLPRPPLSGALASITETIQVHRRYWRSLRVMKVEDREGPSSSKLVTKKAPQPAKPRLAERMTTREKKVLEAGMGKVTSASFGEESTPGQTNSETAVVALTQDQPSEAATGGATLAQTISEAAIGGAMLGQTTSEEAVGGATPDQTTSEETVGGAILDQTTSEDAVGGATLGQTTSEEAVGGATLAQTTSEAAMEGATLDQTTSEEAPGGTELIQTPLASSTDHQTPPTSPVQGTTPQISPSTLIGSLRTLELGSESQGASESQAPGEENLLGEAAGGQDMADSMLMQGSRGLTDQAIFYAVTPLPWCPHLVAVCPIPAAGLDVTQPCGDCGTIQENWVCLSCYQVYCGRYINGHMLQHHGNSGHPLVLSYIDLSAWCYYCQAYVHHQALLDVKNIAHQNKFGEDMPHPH",
  "assay": "inhibitors of recombinant human HDAC6 – biochemical, selectivity assay for E-cadherin restoration project, profiling panel (AID 651906)",
  "note": "Calls of active or inactive are those of the source. No rule for the calls is given here.",
  "data": [
    {"smiles": "O=C(NCCCNC(=O)c1ccc[nH]c1=O)c1cc(-c2ccccc2)on1", "values": [
      {"measurement": "outcome", "result": "inactive"}
    ]}
  ]
}
